Source: PubChem
KB-3-1 tox = qHTS assay for MDR1-selective chemotherapeutics: Primary screen using the parental adenocarcinoma cell KB-3-1. actives 1.4% (n = 400,000). AID 1347075, 2019. Potency, µM (highest dose often 46.1 µM), usual class: cytotoxic. KB-3-1 viability, CellTiter-Glo ATP luminescence, 72 h; also: nearly all actives have a fitted effect of over 60% in size
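Luminescent ATP read-out (CellTiter-Glo) measures survival of drug-naive KB-3-1 cells after 72 h compound exposure at 37 °C. Titration series was screened from lowest to highest concentration, with DMSO vehicle plates as background controls.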
HT1080NT lethal = qHTS for induction of synthetic lethality in tumor cells producing 2HG: qHTS for the HT-1080-NT fibrosarcoma cell line; Potency, µM (doses to about 46.1 µM), usual class: cytotoxic; HT-1080-NT fibrosarcoma viability, CellTiter-Glo ATP luminescence, 48 h; actives 1.6% (n = 360,000);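 also: NT is the 2HG producing partner of a matched IDH1 knockdown line; nearly all actives have a fitted effect of over 55% in size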
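HT-1080-NT fibrosarcoma cells (2HG-overproducing), 750 cells/well in RPMI with 5% FBS, dosed after 2 h and incubated 48 h at 37C. CellTiter-Glo luminescence normalized to DMSO and no-cell wells; concentration-response curves fitted and classed.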
MCF10A rerep = A quantitative high throughput screen for small molecules that induce DNA re-replication in MCF 10a normal breast cells; Potency, µM (highest dose often 46.1 µM), most hits filed as activators; actives 2.9% (n = 350,000); MCF 10A DNA re-replication, Hoechst nuclear intensity, 48 h; AID 624296, 2012; also: nearly all actives have a fitted effect of over 50% in size
SW480 rerep = A quantitative high throughput screen for small molecules that induce DNA re-replication in SW480 colon adenocarcinoma cells; SW480 DNA re-replication, Hoechst DNA content imaging, 48 h; Potency, µM (titrated, usually from 46.1 µM), hits mostly activators; actives 1.8% (n = 340,000); AID 624297, 2012; also: nearly all actives have a fitted effect of over 55% in size
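Image-based read-out: total Hoechst fluorescence of nuclei (405 nm excitation, 500-530 nm emission), with hits raising the fraction of high-intensity nuclei. SW480 colon cells incubated 48 hr with compounds at 37 C.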
KB-V1 MDR tox = qHTS assay for MDR1-selective chemotherapeutics: Primary screen using the drug-selected MDR subline cells KB-V1; KB-V1 MDR cells viability, CellTiter-Glo, 72 h; Potency, µM (top dose mostly 46.1 µM), hits mostly cytotoxic; actives 3.4% (n = 400,000); AID 1347076, 2019; also: nearly all actives have a fitted effect of over 60% in size
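KB-V1 MDR subline cells in DMEM (phenol-red free, 10% FBS) exposed to compounds in qHTS concentration series for 72 h at 37 degrees C. Viability read by CellTiter-Glo luminescence; concentration-effect curves fitted after normalization and correction.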
HT1080 IDH1KD tx = qHTS for induction of synthetic lethality in tumor cells producing 2HG: qHTS for the HT-1080-IDH1KD cell line | HT-1080 IDH1 knockdown viability, ATP luminescence, 48 h | Potency, µM (series often up to 46.1 µM), hits mostly cytotoxic | actives 2% (n = 360,000)
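Knockdown cells (IDH1KD HT-1080) received compounds 2 h after plating at 750 cells/well and were kept 48 h at 37 °C in 5% FBS RPMI. A CellTiter-Glo luminescence read gave % activity for curve fitting.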
A number is an active result. An excerpt weighted towards active compounds, which were near 7.9% of everything screened. Calls follow the shape of the dose curve; as a rule, active = well fitted curve in the direction sought with a large enough effect; inconclusive = small, poorly fitted or top-dose-only effect, or another doubt; inactive = no such curve, though single readings can be large; an effect the other way counts as inactive or inconclusive.

Screening O=c1[nH]cnc2nc(-c3ccc(N(CCCl)CCCl)cc3)[nH]c12 returned KB-3-1 tox inconclusive, HT1080NT lethal inconclusive, MCF10A rerep 14.6µM, SW480 rerep 9.2µM, KB-V1 MDR tox inconclusive and HT1080 IDH1KD tx 0.651µM.
`Clc1cccc(N2Cc3cc(-c4ccccc4)ccc3-n3nncc3C2)c1` gave KB-3-1 tox inconclusive, HT1080NT lethal 10.3µM, KB-V1 MDR tox inactive and HT1080 IDH1KD tx 10.3µM.
Screening C[N+]12CCC(CC1)C(OC(=O)C(O)(c1ccccc1)c1ccccc1)C2 (stereo unspecified) returned KB-3-1 tox inactive, HT1080NT lethal inconclusive, MCF10A rerep inactive, SW480 rerep inactive, KB-V1 MDR tox inactive and HT1080 IDH1KD tx inactive.
O=C(O)CCCc1ccc(N(CCCl)CCCl)cc1 was read as KB-3-1 tox inactive, HT1080NT lethal inactive, MCF10A rerep inconclusive, SW480 rerep inconclusive, KB-V1 MDR tox inactive and HT1080 IDH1KD tx inactive.
For CC(=O)O[C@H]1CCC2C3CCC4=CC(=O)CCC4=C3C=C[C@@]21C (stereo partly specified) the results were KB-3-1 tox inconclusive, HT1080NT lethal inactive, MCF10A rerep inactive, SW480 rerep inactive, KB-V1 MDR tox 8.2µM and HT1080 IDH1KD tx inactive.
COc1cc2c(cc1O)[C@@H]1Cc3ccc(OC)c(O)c3CN1CC2 was read as KB-3-1 tox 5.8µM, HT1080NT lethal 2.59µM, MCF10A rerep inconclusive, SW480 rerep inconclusive, KB-V1 MDR tox 7.31µM and HT1080 IDH1KD tx 2.59µM.
CN1C(=O)C(O)N=C(c2ccccc2)c2cc(Cl)ccc21 (stereo unspecified) was read as MCF10A rerep inactive and SW480 rerep inactive.
`COc1cc(/C=N/NP(=S)(c2ccccc2)c2ccccc2)ccc1O` gave KB-3-1 tox inactive, HT1080NT lethal inactive, MCF10A rerep 11.2µM, SW480 rerep inactive, KB-V1 MDR tox inactive and HT1080 IDH1KD tx inactive.
`C[C@]12CC[C@@H](O)CC1=CCC1C2CC[C@]2(C)C(=O)[C@H](F)CC12` (stereo partly specified) gave KB-3-1 tox inactive, HT1080NT lethal inactive, MCF10A rerep inactive, SW480 rerep inactive, KB-V1 MDR tox inactive and HT1080 IDH1KD tx inactive.
`Cc1cc(Cl)ccc1C(=O)C1CCCN(C2CCSCC2)C1` (stereo unspecified) gave KB-3-1 tox inactive, HT1080NT lethal inactive, MCF10A rerep inactive, SW480 rerep inactive, KB-V1 MDR tox inactive and HT1080 IDH1KD tx inactive.
NC(=O)CN1CC(O)CC1=O (stereo unspecified) was read as MCF10A rerep inactive and SW480 rerep inactive.
`Oc1ccc(/C=N/NP(=S)(c2ccccc2)c2ccccc2)cc1` gave KB-3-1 tox inactive, HT1080NT lethal inactive, MCF10A rerep inactive, SW480 rerep inactive, KB-V1 MDR tox inactive and HT1080 IDH1KD tx inactive.
For Clc1ccc(C(Cn2ccnc2)OCc2csc3c(Cl)cccc23)c(Cl)c1 (stereo unspecified) the results were KB-3-1 tox inactive, HT1080NT lethal inconclusive, MCF10A rerep inactive, SW480 rerep inactive, KB-V1 MDR tox inconclusive and HT1080 IDH1KD tx 20.6µM.
`O=C(COc1ccccc1Cl)N1CCN(CCc2ccccn2)CC1` gave KB-3-1 tox inactive and KB-V1 MDR tox inactive.
O=C(CS(=O)C(c1ccccc1)c1ccccc1)NO (stereo unspecified) was read as MCF10A rerep inactive and SW480 rerep inactive.
For COC(=O)[C@@H]1[C@@H]2C[C@H]3c4[nH]c5cc(OC)ccc5c4CCN3C[C@@H]2C[C@H](OC(=O)/C=C\c2cc(OC)c(OC)c(OC)c2)[C@H]1OC the results were MCF10A rerep inactive and SW480 rerep inactive.
Screening CC(=O)O[C@H]1CC[C@H]2[C@@H]3CCC4=CC(=O)CCC4=C3C=C[C@]12C returned MCF10A rerep inactive and SW480 rerep inactive.
For O=C(c1ccc(C(F)(F)F)cc1)C1CCCN(C2CCSCC2)C1 (stereo unspecified) the results were KB-3-1 tox inactive, HT1080NT lethal inactive, MCF10A rerep inactive, SW480 rerep 5.17µM, KB-V1 MDR tox inconclusive and HT1080 IDH1KD tx inactive.
Screening CC(CCl)OC(C)CCl (stereo unspecified) returned KB-3-1 tox inactive, HT1080NT lethal inactive, MCF10A rerep inactive, SW480 rerep inconclusive, KB-V1 MDR tox inactive and HT1080 IDH1KD tx inactive.
For CCCCn1c(O)c(C(CC)=NCCc2ccccc2)c(=O)[nH]c1=O the results were KB-3-1 tox inactive, HT1080NT lethal inactive, MCF10A rerep inactive, SW480 rerep inactive, KB-V1 MDR tox inconclusive and HT1080 IDH1KD tx inactive.
Screening COc1cc2c(cc1OC)-c1c(OC)c(OC)c(OC)c3ccnc(c13)C2=O returned KB-3-1 tox inactive, HT1080NT lethal inactive, MCF10A rerep inconclusive, SW480 rerep 8.2µM, KB-V1 MDR tox inconclusive and HT1080 IDH1KD tx inactive.
COC(=O)[C@@]12CCCCN1[C@H](c1ccc(-c3ccc(Cl)c(Cl)c3)c(OC)c1)[C@@H]1C(=O)N(C)C(=O)[C@@H]12 was read as KB-3-1 tox inactive, HT1080NT lethal inactive, MCF10A rerep inactive, SW480 rerep inactive, KB-V1 MDR tox inactive and HT1080 IDH1KD tx inactive.
COc1ccc(-c2ccc3c(c2)CN(c2cccc(Cl)c2)Cc2cnnn2-3)cc1 was read as KB-3-1 tox inactive, HT1080NT lethal inactive, KB-V1 MDR tox inactive and HT1080 IDH1KD tx inactive.
`CC12CCC3C(CC=C4CC(O)CCC43C)C1C/C(=C\c1cccc(F)c1)C2=O` (stereo unspecified) gave KB-3-1 tox inactive, HT1080NT lethal inconclusive, MCF10A rerep 5.8µM, SW480 rerep inactive, KB-V1 MDR tox inactive and HT1080 IDH1KD tx inconclusive.
Screening COc1ccc(F)cc1CN1CCN(C(=O)CCC(=O)Nc2nnc(CC(C)C)s2)CC1 returned KB-3-1 tox inactive, HT1080NT lethal inactive, MCF10A rerep 18.4µM, SW480 rerep inconclusive, KB-V1 MDR tox inactive and HT1080 IDH1KD tx inactive.
Screening CCCCn1c(O)c(C(=O)/C=C/c2c[nH]c3ccccc23)c(=O)[nH]c1=O returned KB-3-1 tox inactive, HT1080NT lethal inactive, MCF10A rerep 18.4µM, SW480 rerep inconclusive, KB-V1 MDR tox inactive and HT1080 IDH1KD tx inactive.
